VACV Venus inh = inhibitors of vaccinia virus (Venus reporter); Vaccinia virus Venus reporter expression, fluorescence; Potency, µM (titrated, usually from 36.5 µM), most hits filed as inhibitors; actives 0.46% (n = 330,000); calls by dose curve; tested in A549 cells; further: nearly all actives have a fitted effect of over 30% in size
Marburg entry inh = blocks Marburg virus binding to or entry into cells; actives 1.8% (n = 300,000); Potency, µM (series often up to 37.8 µM), hits mostly inhibitors; Marburg virus pseudotyped entry inhibition, cell reporter; calls by dose curve; tested in HEK293 cells
FMDV antiviral = antivirals against foot and mouth disease virus; FMDV antiviral cell-based qHTS; Potency, µM (top dose mostly 57.9 µM), usual class: inhibitors; actives 1.2% (n = 410,000); calls by dose curve; tested in HEK293T cells; further: read-out not given here; nearly all actives have a fitted effect of over 45% in size
Sm TGR block = blocks Schistosoma mansoni thioredoxin glutathione reductase | Q962Y6 | purified TGR, DTNB reduction, TNB absorbance 405 nm | Potency, µM (highest dose often 114 µM), usual class: inhibitors | actives 3% (n = 360,000) | AID 485364; active means well fitted inhibition curve with a large enough effect; inconclusive means small, poorly fitted or top-dose-only effect; inactive means no such curve, though single readings can be large or run the other way; further: nearly all actives have a fitted effect of over 60% in size
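First, TGR (20 nM dispensed) and NADPH were mixed with compound. Second, a 15 min room-temperature incubation followed. Third, further NADPH and then DTNB were added to start the reaction. Finally, TNB absorbance was monitored kinetically.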
VACV mCherry inh = inhibitors of vaccinia virus infection (mCherry reporter signal). Vaccinia virus mCherry reporter infection, fluorescence. Potency, µM (series often up to 36.5 µM), most hits filed as inhibitors. actives 0.63% (n = 310,000). AID 720579; calls by dose curve; tested in A549 cells; further: nearly all actives have a fitted effect of over 35% in size
LASV entry inh = blocks Lassa virus binding to or entry into cells; Lassa virus pseudotype entry inhibition, cell reporter; Potency, µM (series often up to 37.9 µM), hits mostly inhibitors; actives 1.2% (n = 300,000); AID 540256; calls by dose curve; tested in HEK293 cells; further: nearly all actives have a fitted effect of over 50% in size
Hits are given with their value; n = inactive; u = inconclusive; x = no result given. Only some compounds are listed: those with a hit (about 5.4% of all), similar ones and a draw of the others.

SMILES	VACV Venus inh	Marburg entry inh	FMDV antiviral	Sm TGR block	VACV mCherry inh	LASV entry inh
Fc1ccccc1N1CCN(C(c2cccs2)c2nnnn2CCc2ccccc2)CC1 (configuration not stated)	n	u	n	n	n	u
O=C(CCS(=O)(=O)Cc1ccccc1)N1CCc2ccccc2C1	x	n	n	28.2µM	x	n
CCOc1cccc(C(=O)Nc2ccc(-c3nc4ncccc4o3)cc2C)c1	n	x	n	n	n	n
Cc1cccc(CSCc2ccc(C(=O)O)o2)c1	x	x	n	50µM	x	x
COc1ccc(C(Nc2cc(C)ccn2)c2ccc3ccc(C)nc3c2O)cc1 (configuration not stated)	n	u	n	0.398µM	n	u
CCc1nc(NC[C@H]2CCCO2)c(C#N)c2c1COC(C)(C)C2	x	n	x	x	x	x
CCOC(=O)CSc1nc2ccc(NC(=O)c3ccccc3)cc2s1	n	n	n	n	n	n
O=C(CCCCCn1c(=O)c2sccc2n(Cc2ccc(Cl)cc2)c1=O)NCc1ccc2c(c1)OCO2	n	n	n	n	n	n
Cc1ccc(-c2nn(C)c(=O)c3ccccc23)cc1S(=O)(=O)NCCN(C)C	n	11.2µM	n	n	n	n
CCN(CC)C(=O)CSc1nnc(-c2ccco2)n1Cc1ccco1	x	n	n	50µM	x	u
CCC1(C2CCN(Cc3ccccc3Cl)CC2)NC(=O)N(CC2COc3ccccc3O2)C1=O (configuration not stated)	n	x	n	x	n	x
O=C(c1cc(N2CCOCC2)c(F)cc1[N+](=O)[O-])N1CCOCC1	n	n	n	n	n	n
CC1CCN(c2nn3c(=O)c(C(=O)NCc4ccc(Cl)cc4)cnc3s2)CC1	n	x	n	n	n	n
COc1cc(SC)ccc1C(=O)Nc1nc2ccccc2[nH]1	n	u	0.035µM	n	n	u
Cc1ccccc1-c1nn2c(=O)cc(CN3CCN(C(=O)/C=C/c4ccccc4)CC3)nc2s1	n	x	n	40µM	n	n
COc1ccccc1CNC(=O)CCCn1c(=O)c2ccccc2n(Cc2ccccc2C#N)c1=O	n	n	n	n	n	n
Cc1sc(NC(=O)/C=C/c2ccco2)c(C(=O)O)c1C	n	u	n	40µM	n	u
CCCCOc1ccc(C(=O)Nc2cccc(C)n2)cc1	n	u	n	n	n	u
CCSC1(SCC)N=C(N)C2(C#N)C(c3ccc(OC)c(OC)c3OC)C12C#N (configuration not stated)	n	u	25.1µM	14.1µM	x	u
Cc1cccc(N2CCN(C(=O)CS(=O)(=O)Cc3nc(-c4ccccc4F)oc3C)CC2C)c1 (configuration not stated)	n	n	35µM	n	n	x
CCOc1cc(/C=N\NC(=O)c2ccc(NC(=O)CC)cc2)ccc1OC(=O)c1ccccc1	x	u	n	n	x	23µM
CCOc1ccc(-c2nnc(SCC(=O)Nc3ccc(C)cc3Cl)o2)cc1	u	n	n	18µM	u	n
CC(=O)NS(=O)(=O)c1ccc(NC(=O)/C=C/c2ccco2)cc1	n	n	n	3.5µM	n	n
COc1cccc(/C=C2/CCC(CN(C)C)C2=O)c1 (configuration not stated)	n	11.2µM	25.1µM	x	n	12.6µM
CSc1cccc(NC(=S)N(CCN(C)C)C(C)c2ccccn2)c1 (configuration not stated)	u	10µM	n	n	n	u
SMILES	VACV Venus inh	Marburg entry inh	FMDV antiviral	Sm TGR block	VACV mCherry inh	LASV entry inh
COc1ccccc1NC(=O)CSC1=Nc2ccccc2C2=NC(CCC(=O)NCc3cccs3)C(=O)N12 (configuration not stated)	n	x	u	n	n	u
CC(C)(C)c1ccc(C(=O)NC(Cc2c[nH]c3ccccc23)C(=O)OCC(=O)c2ccccc2)cc1 (configuration not stated)	n	x	n	n	n	u
CC(=O)N1CCCc2cc(S(=O)(=O)N3CCCC(C(=O)N4CCN(c5cc(C)ccc5C)CC4)C3)ccc21 (configuration not stated)	n	u	28µM	n	n	5.6µM
Cc1cccc(N(C(=O)c2snc(C(N)=O)c2N)C(C(=O)NCC2CCCO2)c2c[nH]c3ccccc23)c1 (configuration not stated)	n	u	n	n	n	u
COc1cccc(OC)c1OCCNCC1CSc2ccccc2O1 (configuration not stated)	n	25.9µM	n	x	n	u
CCCN1CCN(CCNC(=O)Nc2cc(Cl)c(OC)cc2OC)CC1	n	n	n	n	n	n
O=[N+]([O-])c1ccc(Sc2ccncn2)c([N+](=O)[O-])c1	u	x	28.2µM	x	n	x
CN(C)c1nc2cc3c(cc2cc1CN(CC1CCCO1)C(=O)c1cccc(F)c1)OCO3 (configuration not stated)	n	x	n	x	n	x
CC(=O)[C@@]1(C)OC(N)=C(C#N)[C@@H](c2ccccc2)C1(C#N)C#N	x	n	x	x	x	x
Cc1ccc(C(=O)N/N=C/c2ccc(-c3cccc(C(F)(F)F)c3)o2)cn1	u	u	32µM	n	u	u
O=c1cc(CO)oc(C(Nc2ccccn2)c2ccc(C(F)(F)F)cc2)c1O (configuration not stated)	n	n	n	39.8µM	x	n
